In PubChem BioAssay (Tox21):
Records with an inconclusive call do not appear. Entries that show only a call come without a potency. A structure can be active in one record and inactive in another. The source made the active and inactive calls. Calls follow the shape of the dose curve; as a rule, active = well fitted cell-killing curve with a large enough effect in the repeat runs; inconclusive = weak or mixed curves, or effect the other way; inactive = no such curve, though single readings can be large or run the other way.

Test: qHTS assay to identify small molecule agonists of the RXR signaling pathway - cell viability counter screen (AID 1159529); also: nearly all actives have a fitted effect of over 50% in size
Conditions: RXR-alpha-bla HEK293T viability, CellTiter-Glo, 16 h; series mostly up to 76.8 µM; activity change, negative = cytotoxicity: at the top concentration
Excerpt: National Center for Advancing Translational Sciences [NCATS]
NIH Chemical Genomics Center [NCGC]
U.S. Environmental Protection Agency [EPA]
National Institutes of Environmental Health Sciences [NIEHS]
National Toxicology Program [NTP]
U.S. Food and Drug Administration [FDA]
The Retinoid X receptor (RXR), a nuclear hormone receptor expressed in liver, spleen, placenta, epidermis, central nervous system. These receptors are able to form homo and heterodimers with other nuclear receptors and due to this heterodimerizing ability, RXR functions as master regulators producing diverse physiological effects. Three subtypes of RXR exist; alpha, beta and gamma. Retinoid X receptor alpha (RXR-alpha) has potential roles in metabolic signaling pathways, skin alopecia, dermal cysts, cardiac development, insulin sensitization etc. Therefore screening environmental chemicals on RXR-alpha signaling can be used for the studies focused on such therapeutic applications. For quantification of RXR-alpha ligands signaling, GeneBLAzer RXR alpha-UAS-bla HEK 293T (Life Technologies, Carlsbad, CA) cells containing a beta-lactamase reporter-gene under control of Retinoid X receptor-alpha response element were used to screen Tox21 10K library. The cytotoxicity of the Tox21 compound library against the RXR-alpha HEK 293T cell line was tested in parallel by measuring cell viability using CellTiter-Glo assay (Promega Corporation, Madison, WI) in the same wells.
Tox21 Assay Protocol Summary:
RXR-alpha HEK 293T cells were dispensed at 2,000 cells/6 uL of assay medium containing 2% charcoal-stripped FBS using a Multidrop Combi (ThermoFisher Scientific, Waltham, MA) dispenser. The assay was performed in black wall/clear-bottom 1536-well plates (Greiner Bio-One North America Inc. Monroe, NC). Tetraoctyl ammonium bromide was used as a positive control in the cytotoxicity screen. After the assay plates were incubated at 37 C and 5% CO2 for 5 hr, 23 nL of compounds dissolved in DMSO, positive control or DMSO only were transferred to the assay plate by a Pintool station (Kalypsys, San Diego, CA). The assay plates were incubated at 37 C and 5% CO2 for 16 hr. One uL of LiveBLAzer B/G FRET substrate (Life Technologies) was added using a Flying Reagent Dispenser (FRD) (Aurora Discovery, San Diego, CA) and the plates were incubated at room temperature for 2 hr. Fluorescence intensity (405 nm excitation, 460/530 nm emission) was measured using an Envision plate reader (PerkinElmer, Shelton, CT). For cytotoxicity, 4 uL/well of CellTiter-Glo reagent was added into the assay plates using an FRD. After 30 min incubation at room temperature, the luminescence intensity was measured using a ViewLux plate reader (PerkinElmer).
Potency is read from the fitted curve at half-maximal effect.

SMILES | activity change, negative = cytotoxicity | Potency
CCCCCCCCCCCCCC(=O)O | -14% (inactive) | 
C=CC(=O)NCOCCCC |  | inactive
Nc1nc(N)c2nc(-c3ccccc3)c(N)nc2n1 |  | inactive
CC(C)c1ccc(C(C)C)cc1 |  | inactive
COc1ccc([C@@H]2CC(=O)c3c(O)cc(O[C@@H]4O[C@H](CO[C@@H]5O[C@@H](C)[C@H](O)[C@@H](O)[C@H]5O)[C@@H](O)[C@H](O)[C@H]4O)cc3O2)cc1OC |  | inactive
Cc1ccc(C)c(S(=O)(=O)O)c1 |  | inactive
C=C(CC(=O)O)C(=O)O |  | inactive
N#CCC(=O)O |  | inactive
CC(O)CNCC(C)O (stereo not given) |  | inactive
CCOC(=O)CC(=O)OCC |  | inactive
C[n+]1ccn(CCO)c1 |  | inactive
CC(=O)C(C)C |  | inactive
CC(C)(C)NC[C@H](O)COc1nsnc1N1CCOCC1 |  | inactive
NC(N)=S |  | inactive
O=[N+]([O-])c1cc(C(F)(F)F)ccc1Cl |  | inactive
Cc1cc(CC(=O)O)n(C)c1C(=O)c1ccc(Cl)cc1 |  | inactive
COc1ccccc1[N+](=O)[O-] |  | inactive
Cc1ccccc1C=O |  | inactive
CC(=O)c1nccs1 |  | inactive
Cc1ccccc1Cl |  | inactive

SMILES | activity change, negative = cytotoxicity | Potency
Cc1ccc([N+](=O)[O-])cc1N |  | inactive
O=C(O)C1=NN(c2ccc(S(=O)(=O)O)cc2)C(=O)C1 |  | inactive
CC1(C)C(=O)N(Cl)C(=O)N1Cl |  | inactive
Cc1ccc(Cl)cc1 |  | inactive
NC1CCCCC1N (stereo not given) |  | inactive
C=C1C[C@]23C[C@@]1(O)CC[C@H]2[C@@]12C=C[C@H](O)[C@@](C)(C(=O)O1)[C@H]2[C@@H]3C(=O)O |  | inactive
CCCCCCCC(=O)O |  | inactive
Cc1ccncc1 |  | inactive
CCCCCCCCC(=O)O |  | inactive
COc1c(Cl)ccc(Cl)c1C(=O)O |  | inactive
CCOC(=O)c1ccc(O)cc1 |  | inactive
c1cnc2c(c1)ccc1cccnc12 | -5.69% (inactive) | 
COC(=O)CCCCC(=O)OC |  | inactive
O=[N+]([O-])c1ccccc1C(F)(F)F |  | inactive
CC(C)=CCC/C(C)=C/C=O |  | inactive
O=C1O[C@H]([C@H](O)CO)C(O)=C1O |  | inactive
Cc1ccc(C(C)C)cc1 |  | inactive
CC(CN1c2ccccc2Sc2ccccc21)N(C)C (stereo not given) |  | 55.5 µM (active) and inactive
CC(C=O)Cc1ccc(C(C)(C)C)cc1 (stereo not given) |  | inactive
CCCCCNCCCCC |  | inactive
